ChEMBL document CHEMBL3988442, “University of Dundee, Small-Polar-MMV Screening Library” (2021)
Out of some 48,000 compounds screened, about 13,000 (27%) showed an effect of 50% or more. This is one part of the list.

Each compound was assayed on Wolbachia pipientis (assay: Anti-Wolbachia Cell-Based Screen). Conditions: 5 µM.
Assay type: functional
Set-up: scale not given: in the data most compounds retested in dose-response had high values
In the case of `O=C(NCc1cnc2n1CCN(CC1CC1)CC2)C1CCC1`, the “Percent Effect” value is reported as 16.9%.
`Cc1nccn1CCCn1cncc1-c1ccc2c(c1)CCCN2C.Cl` was tested, and the “Percent Effect” value was 98.66%.
With `CCS(=O)(=O)c1ccccc1N1CCC(NC(=O)c2ccc[nH]2)CC1` the “Percent Effect” value was 7.844%.
With `CS(=O)(=O)Nc1ccc(-n2c(CCCO)nc3ccccc32)cn1` the “Percent Effect” value was -0.6251%.
For `Cc1cccc(CN2CCc3c(nc(N4CCCCC4C)[nH]c3=O)C2)n1` (stereo not drawn), the “Percent Effect” value was -2.625%.
For `Cc1cc(C)n(-c2ccc(C(=O)NCc3cncn3CC(C)C)cc2)n1`, the “Percent Effect” value was -4.296%.
In the case of `c1coc(-c2nc(CN3CCn4c(nnc4C4CC4)C3)cs2)c1`, the “Percent Effect” value is reported as 21.52%.
With `Cc1cc(CN2CCc3nn(C(C)C)c(=O)cc3C2)no1` the “Percent Effect” value was -4.35%.
In the case of `O=C(Nc1cnc(Oc2ccccc2F)nc1)C1CC1`, the “Percent Effect” value is reported as -9.559%.
For `CC(C)(CNc1cc(F)ccc1F)S(C)(=O)=O`, the “Percent Effect” value was -17.31%.
For `Cc1nc(C)c(CN2CCOC(Cc3ccccc3Cl)C2)nc1C` (stereo not drawn), the “Percent Effect” value was -25.93%.
For `O=C(Nc1cc(C(F)(F)F)c[nH]c1=O)C1CCNCC1`, the “Percent Effect” value was 76.16%.
In the case of `CCC(=O)N1CCC2(CCN(Cc3cccc(F)c3)CC2)CC1.O=C(O)C(F)(F)F`, the “Percent Effect” value is reported as -2.197%.
For `Cc1cc(C)c(CNC(=O)N2CCOC(c3ccccc3)C2)c(=O)[nH]1` (stereo not drawn), the “Percent Effect” value was 99.02%.
In the case of `COCCC(=O)N1CCCC1c1nc(O)cc(-c2ccccn2)n1` (stereo not drawn), the “Percent Effect” value is reported as 100.3%.
With `Cc1ncc(CNC(=O)N(C)C2CCN(c3ccccc3)C2=O)s1` (stereo not drawn) the “Percent Effect” value was -4.731%.
In the case of `COc1cc2c(cc1-c1nc3c(cnn3C(C)C)[nH]1)OCO2`, the “Percent Effect” value is reported as 0.2831%.
For `c1ccc2oc(CN3CCCC3Cn3cncn3)nc2c1` (stereo not drawn), the “Percent Effect” value was 131.5%.
In the case of `CCc1nnc2n1CCN(C(=O)c1ccc(-c3ccco3)nc1C)C2`, the “Percent Effect” value is reported as -7.114%.
`Cc1ccc(S(=O)(=O)NC(=O)C2(c3ccc(F)cc3)CCC2)c(C)c1` was tested, and the “Percent Effect” value was 80.83%.
With `Cc1nnc(SCCCNC(=O)c2ccc3c(c2)OCO3)s1` the “Percent Effect” value was -1.096%.
`CCOc1ccc(N(C)Cc2nc(C)c(C)o2)cc1` was tested, and the “Percent Effect” value was 2.822%.
With `COCCNC(=O)[C@@H]1CN(c2ncccn2)C[C@H]2OCC[C@H]21` the “Percent Effect” value was -43.81%.
For `CC(=O)NC1CCCN(C(=O)c2ccc(Br)cc2O)C1` (stereo not drawn), the “Percent Effect” value was -3.443%.
`Cc1ccc(C(=O)N2CCCC(N)CC2)cc1N1CCNC1=O` (stereo not drawn) was tested, and the “Percent Effect” value was -4.611%.
In the case of `CCc1nccn1CCC(=O)N1CC[C@H](CO)[C@H](O)C1`, the “Percent Effect” value is reported as -12.26%.
In the case of `CCN(C(=O)NCc1ccccc1OC(F)F)C(C)c1cccnc1` (stereo not drawn), the “Percent Effect” value is reported as -11.48%.
For `CN(CCc1ccccc1)Cc1nc(Cc2cccc(F)c2)no1`, the “Percent Effect” value was -15.79%.
For `Cc1cc(C)cc(C(=O)NCc2ncnn2C)c1`, the “Percent Effect” value was -13.46%.
For `Nc1nccnc1C(=O)N1CC(OCc2cccc3ccccc23)C1`, the “Percent Effect” value was -5.576%.
With `COCCN(Cc1ccccc1)Cc1nc(-c2ccsc2)no1` the “Percent Effect” value was 2.788%.
For `c1cncc(COCC2CN(Cc3ccco3)Cc3ccnn3C2)c1` (stereo not drawn), the “Percent Effect” value was -0.3306%.
For `O=C(CNc1ccc(OCC2CCOCC2)cc1)NCc1ccco1`, the “Percent Effect” value was 93.4%.
`COCC(=O)N1CCC2(CC1)CC(N1CCOCC1)c1ccc(C)cc12` (stereo not drawn) was tested, and the “Percent Effect” value was 6.475%.
For `NC(=O)N1CCCC(C(=O)NCCc2nc(Cc3ccccc3)no2)C1` (stereo not drawn), the “Percent Effect” value was 5.914%.
With `CC(NC(=O)NCC1(c2ccc(Cl)cc2)CC1)c1nncn1C` (stereo not drawn) the “Percent Effect” value was 123.5%.
With `CC(C)CCCC(C)NC(=O)c1ccc(OCC(N)=O)cc1` (stereo not drawn) the “Percent Effect” value was -8.979%.
`Cc1ccc(OCC(=O)NCC(F)(F)F)nc1` was tested, and the “Percent Effect” value was -4.389%.
With `Cc1ccsc1CNC(=O)CCc1c(C)nc2cc(O)nn2c1C` the “Percent Effect” value was 106.8%.
In the case of `Cc1nc(N2CCOCC2)nc2c1COCC21CCN(CC2CC2)C1.O=C(O)C(F)(F)F` (stereo not drawn), the “Percent Effect” value is reported as 1.071%.
`Cc1nnc2n1CC(CNc1ncnc3ccccc13)CC2` (stereo not drawn) was tested, and the “Percent Effect” value was -0.4612%.
In the case of `Cc1cnn(CC2CCCN2C(=O)CCc2c(C)noc2C)c1` (stereo not drawn), the “Percent Effect” value is reported as 111.6%.
For `O=C(c1ccnnc1)N1C[C@@H](OCc2cccnc2)[C@H]2OCCC[C@H]21`, the “Percent Effect” value was 85.61%.
In the case of `Cc1cnc(N2CCC3(CC2)C(c2ccccc2)CC(=O)N3C)nc1` (stereo not drawn), the “Percent Effect” value is reported as 8.622%.
`COc1ncccc1CNCc1c(C(C)C)nn(C)c1Cl` was tested, and the “Percent Effect” value was -10.74%.
With `Cc1[nH]ncc1C(=O)N1CCCC(c2cc(C(F)(F)F)[nH]n2)C1` (stereo not drawn) the “Percent Effect” value was -5.603%.
In the case of `CCN1CCCC(O)(CNCc2ccncc2)C1` (stereo not drawn), the “Percent Effect” value is reported as 6.912%.
With `CCc1[nH]c2c(CNC(=O)[C@@H]3CCCN3C)cc(C)cc2c1C` the “Percent Effect” value was 16.75%.
In the case of `O=C(c1cc(Cl)c2c(c1)OCCCO2)N(CC1CCOC1)C1CC1` (stereo not drawn), the “Percent Effect” value is reported as -3.487%.
`Cc1nc[nH]c1-c1nccn1CCN(C)S(C)(=O)=O` was tested, and the “Percent Effect” value was -5.143%.
With `CC(=O)NCCNC(=O)Nc1cccc(Cl)c1SC(F)F` the “Percent Effect” value was -0.5749%.
`CCC(C)(C)C1CCCN1C(=O)c1coc(S(=O)(=O)NC)c1` (stereo not drawn) was tested, and the “Percent Effect” value was 25.9%.
For `Cc1cc(C2CCCN(C(=O)CCc3cscn3)C2)n[nH]1` (stereo not drawn), the “Percent Effect” value was 93.55%.
In the case of `Cc1ccc(C)c(OCc2cc(C(=O)N(C)Cc3nonc3C)no2)c1`, the “Percent Effect” value is reported as -9.317%.
`COc1cccc(CNC(C)c2ccc(-n3ccnc3)cc2)c1OC.Cl` (stereo not drawn) was tested, and the “Percent Effect” value was 1.707%.
With `Cc1nccc(-c2ccccc2)c1C(=O)N1CC[C@](C)(O)C(C)(C)C1` the “Percent Effect” value was -0.4275%.
`O=C(Cc1ccsc1)NCCc1ccoc1` was tested, and the “Percent Effect” value was -2.885%.
`Cc1cc(C)n(C2CN(Cc3ccc(C(=O)N4CCCC4)cc3)C2)n1` was tested, and the “Percent Effect” value was -4.233%.
With `O=C(NCCc1cccs1)[C@]12COC[C@H]1CN(C1CCOCC1)C2.O=C(O)C(F)(F)F` the “Percent Effect” value was -30.21%.
For `CC(Sc1nnnn1C1CCOCC1)C(=O)NC1CCCCC1` (stereo not drawn), the “Percent Effect” value was -2.14%.
For `O=C(c1cc(F)cc(Cl)c1)N1CCN(CCO)[C@@H]2CS(=O)(=O)C[C@@H]21`, the “Percent Effect” value was -9.741%.
`O[C@@H]1CN(Cc2cccnc2)C[C@H]1Oc1ccccc1` was tested, and the “Percent Effect” value was 103.4%.
With `Cc1cc(C)nc(N2CCOC(C)(C(=O)N(C)C)C2)n1` (stereo not drawn) the “Percent Effect” value was 205.4%.
With `CCSCCC(=O)NC1CCN(C(C)c2ccccc2)CC1` (stereo not drawn) the “Percent Effect” value was -12.67%.
With `NC(=O)c1noc(Cn2ccc3ccccc3c2=O)n1` the “Percent Effect” value was -17.09%.
In the case of `O=C(Nc1cccnc1)c1noc2c1CN(S(=O)(=O)C1CC1)CC2`, the “Percent Effect” value is reported as 3.652%.
For `Cn1c(C(N)=O)cc2c1CN(C(=O)C1CC(=O)N(C(C)(C)C)C1)CC2` (stereo not drawn), the “Percent Effect” value was -2.281%.
With `COCc1cc(CNC(=O)c2cccc3c2OCC3)n[nH]1` the “Percent Effect” value was -6.489%.
`Cc1cc(C)c2c(c1)NC(=O)C2CC(=O)O` (stereo not drawn) was tested, and the “Percent Effect” value was 18.62%.
`O=C(N1CCCC1)N1CCOCC2(CCN(Cc3cccs3)C2)C1.O=C(O)C(F)(F)F` (stereo not drawn) was tested, and the “Percent Effect” value was 119.1%.
In the case of `O=C1CC(NCc2ccc(Cl)s2)CN1Cc1cccc(F)c1` (stereo not drawn), the “Percent Effect” value is reported as 20.87%.
In the case of `Cc1nccn1CCCn1cncc1-c1ccc2c(c1)CC(C)N2C.Cl` (stereo not drawn), the “Percent Effect” value is reported as 92.09%.
In the case of `O=C(c1cccc(S(=O)(=O)NCCCc2ncc[nH]2)c1)N1CCOCC1`, the “Percent Effect” value is reported as -4.417%.
With `Cc1ccsc1CNC(=O)c1ccc(N2CCNC2=O)cc1` the “Percent Effect” value was 1.647%.
`COCCC(=O)N1CCC2(CN(Cc3cccc(Cl)c3)C2)C1` was tested, and the “Percent Effect” value was 20.7%.
With `CNc1ncc(C(=O)N2CCCC(CO)(CCCOC)C2)cn1` (stereo not drawn) the “Percent Effect” value was -3.097%.
In the case of `COC(=O)CNC(=O)c1sccc1N(C)S(=O)(=O)c1ccc(Cl)cc1`, the “Percent Effect” value is reported as 108.4%.
For `COC(=O)c1cccc(C(=O)N2CCN(c3ccccc3F)CC2)n1`, the “Percent Effect” value was 5.907%.
With `CN1CCC2(CCN(C(=O)c3ccccc3)CC2)C1` the “Percent Effect” value was -23.98%.
`Cc1nsc(NC2CCN(c3ccccc3OC(F)F)C2=O)n1` (stereo not drawn) was tested, and the “Percent Effect” value was -11.3%.
`Cc1ccc(S(=O)(=O)Nc2ccc(-n3nnn(C)c3=O)cc2)cc1` was tested, and the “Percent Effect” value was 8.508%.
`CCC1=N[C@@]2(CC[C@@H]3CN(Cc4ccc(C)cc4)C[C@@H]32)C(=O)N1C.O=C(O)C(F)(F)F` was tested, and the “Percent Effect” value was 81.5%.
`Cn1ccnc1CN1CCC2(CC1)COCCN(S(C)(=O)=O)C2.O=C(O)C(F)(F)F` was tested, and the “Percent Effect” value was 104.9%.
`O=C(c1ccccn1)N1C[C@@H]2OCC(=O)N(CC3CCCCC3)[C@@H]2C1` was tested, and the “Percent Effect” value was 1.178%.
With `COc1ccc(C(=O)N2C[C@@H](O)[C@H](NCc3cnc(C)cn3)C2)cc1` the “Percent Effect” value was 111.7%.
`O=C1CC(c2ccc(C(=O)O)cc2)c2ncn(-c3ccc(F)cc3)c2N1` (stereo not drawn) was tested, and the “Percent Effect” value was -3.148%.
For `COc1ccc(CN(Cc2cnc(N)nc2)CC2CCCO2)c(OC)c1.O=C(O)CC(O)(CC(=O)O)C(=O)O` (stereo not drawn), the “Percent Effect” value was 113.1%.
For `Cc1cc(C)n(CCCC(=O)N2CC[C@H]3NCCC[C@]3(CO)C2)n1`, the “Percent Effect” value was -1.122%.
For `COCC(=O)NC(Cc1cc(N(C)C)nc(C2CC2)n1)c1ccccc1` (stereo not drawn), the “Percent Effect” value was 113.9%.
`Cc1ccc(CN2C[C@H](N(C)Cc3cncnc3)[C@H]3OCCC[C@H]32)o1` was tested, and the “Percent Effect” value was -12.1%.
`Cc1ccc(C)c(NC(=O)Cn2nc(C)c(C#N)c2N)c1` was tested, and the “Percent Effect” value was -3.359%.
With `COCCC(=O)N1CCCC1c1cccc(C)c1C` (stereo not drawn) the “Percent Effect” value was 3.518%.
`N#CCCN(C(=O)CN1CCCC1c1ccsc1)c1ccccc1F` (stereo not drawn) was tested, and the “Percent Effect” value was -4.506%.
With `COc1c(CNCc2cccc(C(=O)N(C)C)c2)c(C)nn1C` the “Percent Effect” value was 120.7%.
With `O=C(O)C(F)(F)F.O=C(O)CCC(=O)N1CCN(CC2CC2)c2ncccc2C1` the “Percent Effect” value was -20.91%.
`Cc1ccc(C(=O)N2CC(=O)N(Cc3cccs3)CC(O)C2)cc1` (stereo not drawn) was tested, and the “Percent Effect” value was 76.19%.
With `CN(Cc1ccsc1)C(=O)CS(=O)(=O)Cc1ccc(Cl)c(Cl)c1` the “Percent Effect” value was -4.981%.
For `OC(CN(Cc1ccccc1)Cc1ccon1)c1cccs1` (stereo not drawn), the “Percent Effect” value was -5.25%.
With `CC(=O)NCCC(=O)Nc1sccc1C(=O)C(C)(C)C` the “Percent Effect” value was 21.69%.
For `O=C(CN1CCC(Nc2ncccn2)CC1)Nc1ccccc1`, the “Percent Effect” value was -0.5486%.
In the case of `Cc1nn(C)cc1S(=O)(=O)N[C@@H]1CC[C@@H](n2ccnc2C)[C@@H]1O`, the “Percent Effect” value is reported as 99.22%.
For `NC(=O)c1cc(NC(=O)N2CCCCCC2)ccc1F`, the “Percent Effect” value was -15.41%.
For `CCOC(=O)CCNC(=O)N1CCCC(CNC(=O)c2ccco2)C1` (stereo not drawn), the “Percent Effect” value was 4.582%.
